Results published in PubChem BioAssay (NCI).
The panel holds about 83,000 compounds, 20% with a hit somewhere; the sample as a whole holds those more often.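 Growth was measured after 48 h exposure to one concentration of compound in 96-well plates. Values under 10 count as active.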 Values without a mark were called inactive. The source made the active and inactive calls.

Columns and labels:
Assay in all cases: NCI-60 one-dose screen, 48 h (100 = growth as untreated, 0 = no growth, -100 = all killed)
Details in all cases: 10 µM unless noted
DU-145 prostate = system: DU-145 prostate
K-562 leukemia = system: K-562 leukemia
MALME-3M melanoma = system: MALME-3M melanoma
MDA-MB-231 breast = system: MDA-MB-231 breast
RXF 393 renal = system: RXF 393 renal
SF-268 CNS = system: SF-268 CNS
SF-539 CNS = system: SF-539 CNS
UACC-257 melanoma = system: UACC-257 melanoma
M14 melanoma = system: M14 melanoma
HCT-15 colon = system: HCT-15 colon
HT29 colon = system: HT29 colon
SNB-75 CNS = system: SNB-75 CNS
SNB-19 CNS = system: SNB-19 CNS
U251 CNS = system: U251 CNS
PC-3 prostate = system: PC-3 prostate
SK-MEL-5 melanoma = system: SK-MEL-5 melanoma
UACC-62 melanoma = system: UACC-62 melanoma
LOX IMVI melanoma = system: LOX IMVI melanoma
SK-MEL-28 melanoma = system: SK-MEL-28 melanoma

Row | Structure (SMILES) | growth (DU-145 prostate) | growth (K-562 leukemia) | growth (MALME-3M melanoma) | growth (MDA-MB-231 breast) | growth (RXF 393 renal) | growth (SF-268 CNS) | growth (SF-539 CNS) | growth (UACC-257 melanoma) | growth (M14 melanoma) | growth (HCT-15 colon) | growth (HT29 colon) | growth (SNB-75 CNS) | growth (SNB-19 CNS) | growth (U251 CNS) | growth (PC-3 prostate) | growth (SK-MEL-5 melanoma) | growth (UACC-62 melanoma) | growth (LOX IMVI melanoma) | growth (SK-MEL-28 melanoma)
1 | Nc1nc(N)c2cc(CNc3ccc(Cl)c(Cl)c3)ccc2n1 | 44.6% | -72.3% (active) | 47.1% | -23.9% (active) | 26.5% | 35% | 23.7% | 32.4% | -69.7% (active) | 9.76% (active) | -75.2% (active) | 40.1% | 31.5% | -78.1% (active) | 22.5% | 15.4% | 21% | -54.8% (active) | 60.1%
2 | CCCCCCCCNC(C)C(O)c1ccc(SC(C)C)cc1 (stereo not given) | -25.5% (active) | -59.8% (active) | -78% (active) | 89.7% | 37.5% | 34.9% | 26.8% | 56% | -17.4% (active) | 14.8% | -45.4% (active) | 74.8% | 75.9% | 42.5% | 7.49% (active) | 68.4% | 92.7% | -95.5% (active) | 74.3%
3 | CCN(C(=O)Nc1cccc2ccccc12)c1ccccc1 | 107% | 89.3% | 90.6% | 105% | 120% | 104% | 93.5% | 112% | 106% | 90.8% | 103% | 92.4% | 102% | 97.7% | 85.9% | 95.5% | 80.5% | 102% | 112%
4 | COc1ccc2[nH]c(O)c(/C=c3/ccc4c(c3)N=C(c3ccc(F)cc3)N=4)c2c1 | 67.6% | 57.7% | -18.6% (active) | 83.2% | 11.5% | 83.2% | 80.3% | 82.5% | 68.4% | 50.1% | 84.5% | -12.3% (active) | 87.1% | 42.1% | 47.4% | 61.5% | 90.1% | 16.3% | 72.7%
5 | COc1c(B(O)O)cccc1-c1nc2c(F)cc3n[nH]c(C)c3c2c2c1CCCC2 | 15% | 17.8% | 55.9% | 25.5% | -19.3% (active) | 17.5% | 4.1% (active) | 18.8% | 41.1% | 18.3% | 17% | -21.6% (active) | 18.1% | 13.6% | 27.3% | 20.4% | 3.54% (active) | 11.8% | 25%
6 | CCOC(=O)c1ccc(NCCC(=O)O)cc1 | 126% | 90.4% | 110% | 122% | 111% | 119% | 112% | 104% | 104% | 97.1% | 96.8% | 96% | 105% | 109% | 91.7% | 104% | 102% | 101% | 107%
7 | CCOC(=O)C(Nc1ccccc1)C(=O)OCC | 122% | 92.4% | 93.2% | 105% | 114% | 122% | 111% | 112% | 103% | 98.9% | 106% | 85% | 105% | 109% | 88.1% | 102% | 104% | 93.5% | 111%
8 | Cn1c(=O)c2c3c(oc2c2ccccc21)C(=O)c1ccccc1C3=O | 91% | 68.8% | 113% | 11.5% | 101% | 95.3% | 97.2% | 106% | 85.6% | 85% | 73.7% | 64.4% | 93.3% | 90.2% | 64.4% | 76.9% | 77% | 76.6% | 112%
9 | c1ccc(C(CC2=NCCCN2)c2ccccc2)cc1 | 102% | 107% | 93.2% | 88.6% | 113% | 100% | 88% | 97.7% | 92.5% | 114% | 102% | 86.2% | 107% | 90.8% | 83.9% | 105% | 89.6% | 97.8% | 107%
10 | Cc1ccc(CSCc2ccc(C(=O)NC3CC3)o2)cc1 | 80.5% | 40% | 96.4% | 35.3% | 92.7% | 83.2% | 79.8% | 93.5% | 57.3% | 37.7% | 27.9% | 86% | 98.8% | 56.4% | 74.2% | 57.3% | 50.5% | 58.2% | 100%
11 | COc1ccc(-c2[nH]nc(N)c2-c2cc(OC)c(OC)c(OC)c2)cc1 | 2.62% (active) | -15.6% (active) | 25.8% | -10.6% (active) | 20% | 15.1% | -13.1% (active) | 58.1% | -5.11% (active) | 10.1% | -2.71% (active) | 54.9% | 48.8% | 6% (active) | 6.31% (active) | -16.5% (active) | 23.8% | 12.1% | 47.8%
12 | CCOC(=O)c1ccc(N(CCC(=O)O)C(C)=O)cc1 | 122% | 103% | 99.8% | 110% | 106% | 119% | 107% | 98.2% | 105% | 103% | 97.4% | 94.7% | 106% | 102% | 90% | 102% | 99.4% | 105% | 103%
13 | CCN(CC)Cc1cc(Nc2nc(NC3CCC(N(C)C)CC3)c3ccccc3n2)ccc1OC (stereo not given) | 98.8% | 7.54% (active) | 69.1% | 39.8% | 74.9% | 69.8% | 73.9% | -32.6% (active) | -10.2% (active) | 94.7% | 14.2% | 72.3% | 89.4% | 50.5% | 62.6% | 45.7% | 98.4% | 33.7% | 20.6%
14 | C/C(=N\OC(=O)Nc1ccccc1)c1ccccc1 | 97.1% | 96.6% | 107% | 107% | 87.2% | 104% | 105% | 102% | 103% | 96.8% | 105% | 87.7% | 103% | 89.7% | 99.4% | 95.6% | 94.2% | 110% | 101%
15 | O=C(C(Br)C(Br)c1ccccc1)C(Br)C(Br)c1ccccc1 (stereo not given) | -26.4% (active) | -17.5% (active) | -69.5% (active) | -16.5% (active) | -85.1% (active) | -1.83% (active) | -42.5% (active) | -67.3% (active) | 1.62% (active) | -66.4% (active) | -76% (active) | 60% | 72.8% | 4.89% (active) | -31.2% (active) | 2.03% (active) | -83.5% (active) | -79.1% (active) | -35.6% (active)
16 | C#CC[C@@H]1C[C@]2(C)[C@H]3CC[C@@H]4[C@H]5C(C(=C)C)CC[C@]5(C(=O)NCCCN5CCN(CCCN)CC5)CC[C@@]4(C)[C@]3(C)CC[C@H]2C(C)(C)[C@H]1OC(C)=O (stereo not given in full) | -92% (active) | -19.8% (active) | 67.8% | -83.3% (active) | -87.4% (active) | 85.5% | -91.3% (active) | 72.1% | -80.5% (active) | -50.4% (active) | -68.7% (active) | -95.7% (active) | -8.5% (active) | -68.2% (active) | 8.53% (active) | 83.3% | -85.6% (active) | -85.3% (active) | -59.5% (active)
17 | Brc1ccccc1Cn1c(-c2cncs2)nc2ccccc21 | 98.4% | 74.6% | 98% | 71.2% | 97.6% | 92.1% | 88.5% | 96% | 92.9% | 82.8% | 80.7% | 53% | 84.6% | 84.8% | 57.2% | 76.2% | 70.1% | 75.8% | 104%
18 | Clc1ncnc2scc(C3COc4ccccc4O3)c12 (stereo not given) | 76.8% | 69.8% | 58.7% | 98.3% | 99.6% | 101% | 94.1% | 93.2% | 88.4% | 79.8% | 103% | 65.2% | 100% | 90.4% | 98.8% | 90.4% | 98.2% | 41% | 83.8%
19 | COc1cc(C)cc2oc3oc(=O)c(-c4csc(-c5cc6ccccc6oc5=O)n4)cc3c(=O)c12 | 113% | 112% | 105% | 99.5% | 102% | 105% | 99.3% | 115% | 104% | 114% | 110% | 113% | 99.3% | 110% | 104% | 99.9% | 99.2% | 94.6% | 109%
20 | O=C(/C=C/c1ccccc1)C(Br)C(Br)c1ccccc1 (stereo not given) | -21.3% (active) | 1.4% (active) | -54.3% (active) | 27.7% | -79.9% (active) | 13.9% | -33.1% (active) | 22.8% | 17.2% | -32.7% (active) | -53.5% (active) | 80.1% | 73.5% | 42.9% | 4.21% (active) | 38.9% | 5.9% (active) | -68.6% (active) | 11.1%
21 | COS(=O)(=O)CCN(CCOS(C)(=O)=O)S(C)(=O)=O | 105% | 76% | 98.9% | 109% | 105% | 107% | 91.2% | 82.6% | 94.3% | 95.4% | 85.4% | 90.4% | 107% | 96.8% | 94.8% | 104% | 102% | 96.5% | 99.1%
22 | Brc1cccc(-n2ncc3c(Nc4ccc(-c5nnc(-c6ccccc6)o5)cc4)ncnc32)c1 | 111% | 110% | 110% | 93.5% | 92.9% | 98.6% | 95.9% | 108% | 108% | 101% | 106% | 92.3% | 102% | 103% | 95.1% | 98.7% | 93.3% | 93.3% | 112%
23 | Cn1nc(C(F)(F)F)cc1-c1c[nH]c(OCc2ccc(Cl)cc2)c(-c2ccc(Cl)c(C(F)(F)F)c2)c1=O | 15.7% | 8.64% (active) | -24.2% (active) | -29% (active) | -21.9% (active) | 8.48% (active) | -11.4% (active) | 4.21% (active) | 1.49% (active) | 6.6% (active) | 5.99% (active) | -6.2% (active) | 21.1% | 8.33% (active) | 5% (active) | -63.9% (active) | -14.9% (active) | 7.07% (active) | 10.1%
24 | CCOC(=O)c1c(NC(=O)c2ccccc2)sc2c(O)c(CN(CC)CC)ccc12 | -26.9% (active) | 7.52% (active) | 38.1% | 1.41% (active) | -27.4% (active) | 4.48% (active) | 6.42% (active) | 51% | 14.4% | 15.7% | 2.28% (active) | -26.2% (active) | 43.8% | 1.72% (active) | 22.8% | -51.3% (active) | 21.2% | 13.3% | 40%
25 | CCC1CCc2nc3sc(C(=O)Nc4cccc(F)c4)c(N)c3cc2C1 (stereo not given) | 60% | 28.6% | 34.8% | 78.3% | 65.8% | 68.2% | 58.8% | 49.5% | 47.5% | 31.7% | 33.5% | 51.7% | 76.9% | 56.3% | 63.6% | 41.9% | 39.5% | 61.3% | 59.7%
